This experiment relates to PPARg:RXRa (NR concentration 180 nM, RXRa partner concentration 90 nM). Kind of experiment: PBM binding z-score (relative to random genomic background probes); higher = stronger binding; sequences stand for … in GC…GCGATTGACAGCGTAGAATGAAGG
In short, it runs like this: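 On custom Agilent 4×180K arrays, double-stranded probes with 34-nt variable regions carried direct-repeat seeds, single-nucleotide variants, half-site ablations or random human genomic background. Ligand-free nuclear receptor dimers were applied for 1 h, and binding was read with antibodies against each partner (one per run). Binding z-scores come from regression-normalized fluorescence, with the random background probes as reference.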
Take CCTAGCAGGCCAATCTGGGTGACTCAAGGCTTGA: the PBM binding z-score was found to be 0.507.
CGAACTAGGTCAGAACTGGACAGTGAAGGATGAT gave a PBM binding z-score of 5.1.
To GGAACGAGGGCATTCGAGTTGATGGCATGGCGAT belongs 0.637.
To TCAGACAGGTGAAGGTAACTCCGGTACGCAGTCG belongs 0.509.
In turn, CGTCCCAGGTCAATGCTAGGTCAGTGAAAGCATT yielded a PBM binding z-score of 2.35.
To TCATATAGGTAAACAGGTGGAAGTCCGTAAGTTA belongs 1.16; to CCAGACAGGTGAAAGGTAACCCAGTCTGGTACGC, 5.86.
The value for CTACCAAGCTGAACAAGGTCGTTGATTACTATTC was -0.00663; that for GGAACGAGGGCGTTCGAGTTGATAGCATGGCGAT was 0.127; that for CAGCCTAGGTCTGGGCCAGTATAGGAGGAACGTT was -0.286.
The value for GGAGACAGGTGAAACGCAGGTAACTCAGGGTGGC was 0.617; that for TAGCCTAGGTCATGGGCCGGTATACCACGCGAAC was 3.35.
Turning to CAAACTCGGTCACAGAGGTCAAAGTCCGTGCGTA, the PBM binding z-score turned out to be 5.27.
The value for CCTACTGCGCCACGAAAGGTCATTGATTCAGTGA was 1.08; that for GCGTACGGGTCAAAGGTTATAGCATGAATAGAAT was 10.5; that for CCATACGGGTCACGAGGTTATAGCACGACGAGCG was 7.19.
Turning to TCATATAGGTAAATGCTAGGTGAAATTCCGATCT, the PBM binding z-score worked out at 0.929.
The value for CGAACGAGGGGATGAGTTGATAGCAAATGCCGAT was 0.733; that for GCATATAGGTGATACAAGGTGAAAGTCCGATTGT was 1.73; that for CCGACTGCGGCAAAGGTTACCATACTCAGTACGA was 2.8.
The value for ACTATTAGTTGTGACGAGGGCAACCGATAGGTTG was 0.623; that for TCGAGTAGGTTACCAATGGGGCATTCCGCTTTCT was -0.123.
The value for CGAACTAGGTCCTCCAGGACAGTGAATACATTGA was 0.755; that for TCAAGTAGGTTACCAATGGGGCATTCAGCTTTCT was 2.1.
Sequence GCTGTTAGGTCAACTGATGGTCAGCTAAAGCTCG came in with a PBM binding z-score of 2.
To TCATATAGGTAAACAGGTGCAAGTCCGTAAGTTA belongs 1.1; to TCTTGTAGATCAATAGAGGATAAGAAAGTGCGCT, 0.389.
To TTACCAGGGTGAAGGTCGTTGATCCCTCTGTAGA belongs 6.75; to GCTAGCAGGCCATTTTGGTCACTCAATGACGGGC, 0.24; to CGTCCAAGGTCAATGCTAGGTCAGTGTAAGCATT, 3.55.
To TATACAGCGTCAAAGGCCAGAGTACGAATGTCGA belongs 1.16; to ATCTCGAGGTAAAGTTCAGTGAAAGATCGATAGA, 2.53; to CATACAGGGTCAGCTAGGCCAGTGTAGGGACGGC, 2.96.
Turning to ATATGTAGGTTATCGCGTCATTCAGTTTGCGCAT, the PBM binding z-score was determined as 3.86.
CCGACTGGGGTAAAGGTTACCATACTCAGTACGA: the PBM binding z-score amounted to 11.1.
Consider TAGCCTAGGTCATGCGGGCCAGGATAGTGTCGGC, for which the PBM binding z-score came to 2.26.
The value for CCTAGTAGGTCAAGGTCACACACGCTATAGGTAC was 9.25; that for TCGAGTAGGTTACCATTGGGGCATTCAGCTTTCT was 0.0586.
Sequence TTACCAAGGTGGGCTGAGGTCGTTGATCCAACTC showed a PBM binding z-score of -0.473.
AGAATGACGTTATACGTAGATCAGGGAAGAAAGT returned a PBM binding z-score of 0.583.

The values above are taken from the supplement of paper PMC6555819.
